Shown are actives, neighbours in structure and some others; about 4.1% of the full set was active somewhere.
Rv3671c protease: inhibits the M. tuberculosis serine protease Rv3671c; inhibition, % at 5.96 µM; P9WHR9; 0.048% of 320,000 active; in the data active = inhibition above about 38%;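 note: extracellular domain of Rv3671c used as enzyme; 0% = enzyme with DMSO and 100% = no enzyme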
Target sequence (P9WHR9 whole entry, looked up, the tested form may be a part): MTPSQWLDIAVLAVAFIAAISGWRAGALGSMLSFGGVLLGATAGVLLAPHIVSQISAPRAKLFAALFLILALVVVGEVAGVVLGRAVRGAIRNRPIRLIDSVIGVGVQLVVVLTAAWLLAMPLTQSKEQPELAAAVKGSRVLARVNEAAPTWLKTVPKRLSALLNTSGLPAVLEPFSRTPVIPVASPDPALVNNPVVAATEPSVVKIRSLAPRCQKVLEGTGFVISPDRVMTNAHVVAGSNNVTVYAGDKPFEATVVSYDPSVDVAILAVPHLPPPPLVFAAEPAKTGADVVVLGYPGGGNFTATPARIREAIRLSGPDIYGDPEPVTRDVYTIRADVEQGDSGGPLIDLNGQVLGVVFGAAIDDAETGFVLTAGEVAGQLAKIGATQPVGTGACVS
BH1578 lux ind: inducers of Vibrio cholerae quorum light production without autoinducers; activation, % at 18.7 µM; V. cholerae BH1578 lux reporter, luminescence, 6 h; 0.16% of 350,000 active; AID 588436; in the data active = activation mostly above about 9.7%, no sharp cut-off
UGM FP inh: inhibitors of M. tuberculosis UDP-galactopyranose mutase | P9WIQ1 | purified UGM, fluorescence polarization probe displacement | inhibition, % at 10 µM | 0.06% of 320,000 active | AID 504406; in the data active = inhibition above about 10%, passing the limit was not always enough
RecA intein inh: Mtb RecA intein splicing inhibition; cell-free RecA intein splicing, fluorescence; inhibition, % (concentration not given with the values); 0.75% of 290,000 active; AID 2221; in the data active = inhibition above about 30%;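 note: 0% = vehicle wells and 100% = reference inhibitor control wells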
GDH-TPI counter-1: GDH-TPI coupled enzyme inhibition counter-screen. GDH-TPI coupled enzyme counterscreen, NADH absorbance. inhibition, % at 4.8 µM. 1.2% of 360,000 active. AID 588335; in the data active = inhibition above about 30%;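 note: 0% = DMSO wells and 100% = wells lacking the enzyme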
FBA Mtb inh: inhibits M. tuberculosis FBA enzyme; P9WQA3; purified M. tuberculosis FBA, fluorescence read-out; inhibition, % at 1 µM; 2.3% of 360,000 active; AID 588726;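 note: 0% = vehicle and 100% = reference inhibitor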
Mtb FBA inh conf: Mtb FBA inhibition, confirmed; shares compounds with FBA Mtb inh; purified M. tuberculosis FBA, fluorescence read-out; inhibition, % at 1 µM; 78% of 5,600 active; AID 651616;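 note: 0% = vehicle wells and 100% = reference inhibitor wells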
GDH-TPI counter-2: counter-screen for M. tuberculosis FBA inhibitors: GDH-TPI coupled enzyme inhibition; GDH-TPI coupled enzyme counterscreen, fluorescence; shares compounds with FBA Mtb inh; AID 652141; inhibition, % at 1 µM; 81% of 5,600 active; in the data active = inhibition above about 10%
Starred values were filed as active, the others as inactive; i = inactive; · = not tested or not shown; + = active, no number. Cut-off read from the data, not from the text of the source, unless noted: active = inhibition above about 27%; inactive = the rest.

SMILES	Rv3671c protease	BH1578 lux ind	UGM FP inh	RecA intein inh	GDH-TPI counter-1	FBA Mtb inh	Mtb FBA inh conf	GDH-TPI counter-2
O=C(O)C(Cc1c[nH]c2ccccc12)NS(=O)(=O)c1ccc(Cl)c(C(F)(F)F)c1 (stereo unspecified)	3	i	0	1	8	2	·	·
CCc1nc2sc(C#N)c(N)c2c2c1CCCC2	-1	-1	1	0	10	49*	+	171*
Cc1c(OCC(=O)N2CCC(C(=O)O)CC2)ccc2c3c(c(=O)oc12)CCCC3	1	-1	4	·	18	66*	70*	58*
CC(=O)c1ccccc1NC(=O)CN1C(=O)NC2(CCCCCCC2)C1=O	·	i	·	·	12	0	·	·
COc1ccccc1CNS(=O)(=O)CCNCCc1ccccc1	·	-2	·	·	1	1	·	·
CCCCc1cc(=O)oc2cc(C)cc(OCC(=O)NCCN3CCOCC3)c12	-1	i	-3	-4	15	51*	+	170*
CCOC(=O)c1[nH]c2ccc(F)cc2c1NC(=O)c1ccccc1C(=O)O	·	-1	0	-6	-2	59*	5	0
CN1CCN(C2CN(Cc3ccc([N+](=O)[O-])cc3)S(=O)(=O)C2)CC1 (stereo unspecified)	·	0	·	·	9	-1	·	·
COc1ccc(C(=O)N(C)C2CCCCC2)cc1S(=O)(=O)N1CCOCC1	2	i	1	·	-1	1	·	·
COc1ccc(NC(=O)Nc2ccc([N+](=O)[O-])cc2)cn1	5	i	3	1	17	-2	·	·
CCn1c(SCC(=O)Nc2oc(-c3ccccc3)c(-c3ccccc3)c2C#N)nnc1-c1ccco1	-15	i	-1	·	14	-2	·	·
Cc1nc2c(C(=O)N3CCOCC3)cnn2c(C)c1Cc1ccc(Cl)cc1	-5	-1	1	3	20	38*	200*	171*
O=C(CCc1ccccc1)NNC(=O)c1ccccc1C(=O)O	3	0	0	0	-2	-2	·	·
COc1cccc(NC(=O)N(C)C[C@@H]2OCc3cnnn3CCCC(=O)N([C@@H](C)CO)C[C@H]2C)c1	·	-1	·	·	-4	-2	·	·
CC(C)c1ccc(OCCCN2CCCC2)cc1	-2	2	-1	0	8	-1	·	·
Cc1ccc(S(=O)(=O)N2C[C@H]3C(=O)C[C@@H](c4ccccc4)N(S(=O)(=O)c4ccc(C)cc4)[C@H]3C[C@H]2c2cccs2)cc1	·	·	·	·	·	-1	·	·
COC(=O)c1cnn2c1C(=O)N(Cc1cccs1)CC2	2	i	·	-1	-3	5	·	·
CCN(CC)C(=O)c1cc2c(=O)n3cccc(C)c3nc2n1C	1	0	1	-14	21	57*	122*	107*
Nc1nc2ccccc2cc1S(=O)(=O)c1ccccc1	0	3	-2	0	-3	51*	116*	98*
COc1ccc(-c2cc(=O)oc3cc(OC(=O)C4CCCCC4)c(Cl)cc23)cc1	-5	·	-6	-192	8	45*	46*	42*
COc1ccc(CNC(=O)CN(Cc2ccccc2)C(=O)CCC(=O)Nc2ccccn2)cc1	10	i	-2	-2	9	-1	·	·
CN(C)c1nc(OCCNC(=O)COc2ccccc2Cl)nc(N(C)C)n1	-1	i	1	1	15	55*	+	189*
O=C(COc1ccc2c3c(c(=O)oc2c1)CCCC3)NCCCn1ccnc1	-3	0	0	-2	6	29*	+	194*
O=c1[nH]c2ccccc2nc1-c1ccccc1	-10	i	8	-4	31*	45*	79*	76*
O=C(CN1CCCCC1)Nc1c2c(nc3ccccc13)N(c1ccccc1)CC2	0	-3	-1	-4	3	80*	152*	125*
Cc1cccc(NC(=O)NNC(=O)c2ccc3ccccc3c2)c1	·	0	-3	0	-10	-4	·	·

Bioassay records from PubChem.
